# Hits are enriched below; roughly 6.8% of the tested compounds scored in any of these assays.
# Pf Dd2 growth = blocks growth of Plasmodium falciparum Dd2 parasites | hit rate 2.3% among 94,000 | P. falciparum Dd2 growth, SYBR Green, 72 h; stronger effect = lower value | activity change, % at 10 µM | AID 1159554; in the data active = activity change below about -80%; inconclusive = no clear call, values can overlap the other calls
# T cruzi growth-1 = blocks T. cruzi growth in NIH3T3 culture; T. cruzi beta-gal in NIH3T3, GalScreen luminescence, 90 h; inhibition, % at 8.34 µM; hit rate 5.9% among 77,000; AID 624255;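 active = mean inhibition above about 93%, with at least 55% of replicates each passing it, limit read from the data, passing the limit was not always enough; inconclusive = only one of those two conditions holds; inactive = neither condition holds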
# C diff growth = inhibitors of Clostridium difficile growth | Clostridium difficile clinical isolate growth, OD600, 24 h; stronger effect = lower value | growth activity, negative = inhibition, % at 16 µg/mL (by protocol) | hit rate 0.25% among 86,000;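 active = mean growth activity at or below -80% and every replicate also at or below -80%; inconclusive = mean at or below -80% but some replicate above -80%; inactive = mean growth activity above -80%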;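 note: 0% = DMSO wells and -100% = levofloxacin 16 µg/mL wells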
# T cruzi growth-2 = Trypanosoma cruzi proliferation inhibition; shares compounds with T cruzi growth-1; T. cruzi beta-gal in NIH3T3, GalScreen luminescence, 90 h; inhibition, % at 8.35 µM; hit rate 72% among 5,600; AID 651739;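 active = mean replicate inhibition above about 95% and at least 55% of replicates individually reaching it, limit read from the data; inconclusive = only one of the two criteria is met; inactive = neither criterion is met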
# T cruzi growth-3 = inhibitors of T. cruzi proliferation | T. cruzi beta-gal in NIH3T3, GalScreen luminescence, 90 h | shares compounds with T cruzi growth-1 | AID 651740 | hit rate 21% among 5,600 | inhibition, % at 2.09 µM;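 active = mean inhibition above about 95%, with at least 55% of replicates also reaching it, limit read from the data; inconclusive = meets just one of the two conditions; inactive = meets neither condition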;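 note: plate controls were neutral control median for no effect and positive control median for full effect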
# 3T3 cytotox = cytotoxicity in mouse NIH/3T3 fibroblasts; shares compounds with T cruzi growth-1; NIH/3T3 viability, CellTiter-Glo ATP luminescence, 90 h; cytotoxicity (signal decrease), % at 8.35 µM; hit rate 14% among 5,600; AID 651742;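 active = mean signal decrease across replicates above about 35% based on untreated-well scatter, with enough replicates individually passing, limit read from the data; inconclusive = no rule stated though some were filed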;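 note: 0% = median of neutral control wells and 100% = median of positive control wells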
# NIH3T3 tox 2 = NIH/3T3 (mouse) viability loss; NIH/3T3 viability, CellTiter-Glo ATP luminescence, 90 h; shares compounds with T cruzi growth-1; hit rate 56% among 5,600; inhibition, % at 24.9 µM; AID 651744;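 active = mean loss of cell viability signal at or above a set limit, and enough replicates individually reaching it; inconclusive = meets only the mean limit or only the replicate share; inactive = meets neither condition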;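 note: 0% = median of neutral control wells and 100% = median of positive control wells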
# An asterisk follows results filed as active; ? = inconclusive; / = no result given.
SMILES,Pf Dd2 growth,T cruzi growth-1,C diff growth,T cruzi growth-2,T cruzi growth-3,3T3 cytotox,NIH3T3 tox 2
C[C@@H]1CCCCO[C@H](CN(C)S(=O)(=O)c2ccc(Cl)cc2)[C@H](C)CN([C@@H](C)CO)C(=O)c2cc(NS(=O)(=O)c3ccc(Cl)cc3)ccc2O1,-46.4,88.9,0.8,/,/,/,/
CCNC(=O)C[C@H]1CC[C@H]2[C@@H](COC[C@@H](O)CN2Cc2ccccc2F)O1,-3.9,-39.3,/,/,/,/,/
O=C(Nc1ccc(F)cc1)N1C[C@@H]2[C@H](c3ccccc31)[C@H](CO)N2C(=O)c1ccccc1,3.9,50.6,2.2,/,/,/,/
C[C@H]1CCCCO[C@H](CN(C)C(=O)Nc2cccc3ccccc23)[C@@H](C)CN([C@@H](C)CO)C(=O)c2cc(NC(=O)Nc3ccc(F)cc3)ccc2O1,7.7,17.3,-13.8,/,/,/,/
COC(=O)N(C)C[C@@H]1OCc2ccccc2-c2ccccc2C(=O)N([C@H](C)CO)C[C@H]1C,-20.5,17.5,/,/,/,/,/
CCC(=O)Nc1ccc2c(c1)OC[C@H](C)N(C(=O)COC)C[C@@H](C)[C@@H](OC)CN(C)C2=O,17.2,20.5,0.9,/,/,/,/
COc1ccccc1NC(=O)N[C@H]1CC[C@H](CCNC(=O)c2ccc3c(c2)OCO3)O[C@H]1CO,9.5,-25.9,/,/,/,/,/
CS(=O)(=O)Nc1ccc2c(c1)[C@@H]1C[C@@H](CC(=O)NCc3ccccc3F)O[C@H](CO)[C@@H]1O2,25.3,7.2,1.6,/,/,/,/
C/C=C/c1ccc2c(c1)O[C@H](CN(C)C(=O)Cc1ccncc1)[C@@H](C)CN([C@H](C)CO)S2(=O)=O,-76.3,56.4,0.5,/,/,/,/
COc1ccccc1-c1ccc2c(c1)[C@@H]1[C@@H](CCN1C(=O)C1CCOCC1)[C@H](CO)N2,-23.2,97.1*,-7.7,101.8*,72.3,-23.3,-30.0
CCCN1C[C@@H](C)[C@H](OC)CN(C)C(=O)c2cc(NS(=O)(=O)c3cn(C)cn3)ccc2OC[C@@H]1C,19.1,-20.2,/,/,/,/,/
CO[C@@H]1CN(C)C(=O)c2ccc(NC(=O)c3nc4ccccc4s3)cc2OC[C@H](C)N(Cc2cncnc2)C[C@@H]1C,-66.8,/,/,/,/,/,/
C[C@@H](NC(=O)C[C@H]1CC[C@H]2[C@@H](COC[C@H](O)CN2C(=O)Nc2cccc(Cl)c2)O1)c1ccccc1,-42.0,109.6*,18.3,105.0*,-0.7,10.5,46.4*
C[C@@H]1CN([C@H](C)CO)C(=O)c2c(c3ccccc3n2C)-c2ccccc2CO[C@H]1CN(C)S(=O)(=O)c1ccsc1,-86.5*,106.6*,-2.3,104.9*,62.5,-28.4,1.9
C[C@@H]1CN([C@@H](C)CO)C(=O)c2cc(NC(=O)Nc3ccccc3)ccc2O[C@@H]1CN(C)S(=O)(=O)c1cn(C)cn1,22.9,32.6,-2.6,/,/,/,/
C[C@@H]1CN([C@@H](C)CO)C(=O)Cc2cc(NS(=O)(=O)c3cn(C)cn3)ccc2O[C@@H]1CN(C)Cc1ccc(-c2ccccc2)cc1,0.1,45.8,8.7,/,/,/,/
CN(C)C(=O)c1cccc(-c2ccccc2[C@@H]2[C@H](C#N)N(C(=O)C3CCCC3)[C@H]2CO)c1,-5.5,/,-5.8,/,/,/,/
C[C@@H]1CN([C@H](C)CO)C(=O)c2cc(NS(=O)(=O)c3ccc(Cl)cc3)ccc2O[C@@H]1CN(C)Cc1ccc(C(F)(F)F)cc1,11.2,128.3*,19.1,?,3.1,94.1*,102.9*
COc1ccc(S(=O)(=O)N(C)C[C@H]2OCCCC[C@H](C)Oc3ccc(NC(=O)Cc4ccccc4)cc3C(=O)N([C@@H](C)CO)C[C@H]2C)cc1,?,102.1,6.1,/,/,/,/
C[C@H](CO)N1C[C@H](C)[C@H](CN(C)C(=O)Nc2ccc(C(F)(F)F)cc2)Oc2c(NC(=O)c3ccc(-c4nccs4)cc3)cccc2C1=O,-44.0,116.0*,/,102.0*,71.6,31.2,83.8*
CC(C)CC#Cc1ccc2c(c1)O[C@@H](CN(C)C(=O)Nc1ccccc1F)[C@H](C)CN([C@H](C)CO)S2(=O)=O,-65.6,115.4*,-10.1,109.4*,41.9,28.9,78.1*
COc1cccc(NC(=O)N2C[C@H](O)COC[C@H]3O[C@H](CC(=O)NC4Cc5ccccc5C4)CC[C@@H]32)c1,-54.0,-38.4,0.8,/,/,/,/
COCC(=O)Nc1ccc2c(c1)C(=O)N(C)C[C@@H](OC)[C@H](C)CN(C(=O)c1ccncc1)[C@H](C)CO2,25.1,14.7,-1.6,/,/,/,/
O=C(C1CCCCC1)N1CC(=O)N2[C@H](CO)[C@H](c3ccc(-c4cccnc4)cc3)[C@H]2C1,6.8,/,-2.1,/,/,/,/
COCC#Cc1ccc2c(c1)O[C@H](CN(C)Cc1ccccc1F)[C@@H](C)CN([C@H](C)CO)S2(=O)=O,-68.2,-17.6,-4.0,/,/,/,/
SMILES,Pf Dd2 growth,T cruzi growth-1,C diff growth,T cruzi growth-2,T cruzi growth-3,3T3 cytotox,NIH3T3 tox 2
C[C@@H]1CN([C@H](C)CO)C(=O)c2cc(-c3cccnc3)cnc2O[C@H]1CN(C)C(=O)Cc1cccnc1,14.1,12.7,2.5,/,/,/,/
CCC(=O)N1[C@H](CO)[C@@H]2c3ccccc3N(C(=O)Nc3ccc(Cl)cc3)C[C@@H]21,18.4,19.6,3.3,/,/,/,/
Cc1ccc(S(=O)(=O)Nc2ccc3c(c2)C(=O)N([C@H](C)CO)C[C@@H](C)[C@H](CN(C)C(=O)Nc2ccc(C(F)(F)F)cc2)OCCCC[C@@H](C)O3)cc1,-31.5,76.8,0.7,/,/,/,/
C[C@@H]1CN([C@@H](C)CO)S(=O)(=O)c2ccc(-c3ccccc3F)cc2O[C@@H]1CN(C)Cc1cncnc1,4.6,64.3,-9.6,/,/,/,/
C[C@@H]1CN([C@H](C)CO)C(=O)c2cc(C#CC(C)(C)O)cnc2O[C@H]1CN(C)C(=O)CC1CC1,32.4,-22.3,-0.9,/,/,/,/
C[C@@H]1CCCCO[C@H](CN(C)Cc2ccc(Cl)c(Cl)c2)[C@@H](C)CN([C@@H](C)CO)C(=O)c2cc(NC(=O)Nc3cccc4ccccc34)ccc2O1,-90.5*,125.0*,-12.5,100.5*,116.4*,17.9,-2.9
C[C@@H]1CN([C@H](C)CO)C(=O)Cc2cc(NS(=O)(=O)c3ccc(Cl)cc3)ccc2O[C@H]1CN(C)Cc1ccc(Oc2ccccc2)cc1,-5.1,46.8,84.5,/,/,/,/
CNC[C@H]1OCc2cnnn2CCCC(=O)N([C@@H](C)CO)C[C@@H]1C,17.1,8.6,-5.3,/,/,/,/
C[C@H](CO)N1C[C@H](C)[C@H](CN(C)Cc2ccccc2)Oc2cc(C#Cc3ccccn3)ccc2S1(=O)=O,-78.1,106.8*,-5.0,108.8*,89.8,3.9,-7.2
C[C@@H]1CCCCO[C@@H](CN(C)C(=O)Nc2ccc(F)cc2)[C@@H](C)CN([C@@H](C)CO)C(=O)c2cc(NC(=O)Nc3cccc4ccccc34)ccc2O1,-76.6,88.7,-0.5,/,/,/,/
CC(C)NC(=O)N(C)C[C@@H]1Oc2cc(C#C[C@H](C)O)ccc2S(=O)(=O)N([C@H](C)CO)C[C@@H]1C,14.6,/,2.3,/,/,/,/
